# Test results reported in paper PMC5540273 (PLoS ONE, 2017).
# Assays:
# Conditions in all cases: concentration: 1 μM,replicates: in singlicate; n = 1
# NIM1 = tested on: T1, NIM1
# T1 construct: gene MGC42105
# NLK = tested on: NLK
# OSR1 = tested on: T2, OSR1
# T2 construct: gene OXSR1
# PAK1 = tested on: PAK1
# PAK2 = tested on: PAK2
# PAK3 = tested on: PAK3
# PAK4 = tested on: PAK4
# PAK6 = tested on: PAK6
# PAK7 = tested on: PAK7
# PCTK1 = tested on: T3, PCTK1
# T3 construct: gene CDK16
# 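Note: KINOMEscan kinase panel screen.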
Structure (SMILES),%Inh (NIM1),%Inh (NLK),%Inh (OSR1),%Inh (PAK1),%Inh (PAK2),%Inh (PAK3),%Inh (PAK4),%Inh (PAK6),%Inh (PAK7),%Inh (PCTK1)
CNC(=O)c1ccccc1Nc1nc(Nc2cccc(CS(C)(=O)=O)c2)ncc1C.O=CO [GSK1520489],97.4%,39%,28%,64%,52%,97.8%,55%,79%,85%,6%
COc1cc2c(Nc3ccc(NC(=O)c4ccccc4)cc3)ncnc2cc1OCCCN1CCOCC1 [GSK301329],16%,7%,20%,0%,3%,30%,0%,5%,0%,3%
CCN1CCN(CCCC(=O)Nc2n[nH]c3nc(-c4ccc(O)cc4)c(Br)cc23)CC1 [SB-731579],3%,0%,0%,0%,33%,36%,61%,0%,7%,56%
O=C(Nc1ccccc1)c1cccc(Oc2ccc3nccn3n2)c1,1%,0%,0%,0%,0%,5%,0%,9%,0%,0%
CC(C(=O)NC1CCN(c2ccnc(Nc3ccc(F)cc3)n2)C1)c1ccc(Cl)cc1 (stereo not drawn) [GSK1379713],17%,0%,5%,5%,2%,0%,0%,0%,0%,3%
Cc1ccc(Nc2ccnc(Nc3ccc4c(c3)CS(=O)(=O)C4)n2)cc1O.Cl [GW579362],17%,97.5%,46%,26%,29%,20%,0%,28%,56%,17%
CSc1nccc(-c2c(-c3ccc(F)cc3)ncn2CCCN2CCOCC2)n1.Cl [SB-217146],0%,0%,0%,3%,43%,0%,10%,0%,0%,0%
CC(=O)Nc1nc2cnc(Nc3cc(NC(=O)c4cccc(CC(C)(C)C#N)c4)ccc3C)nc2s1,23%,1%,41%,25%,25%,28%,8%,21%,2%,25%
Cc1cccc(-c2nc(Nc3ccncc3)c3sccc3n2)n1 [GW869641],35%,60%,24%,15%,30%,50%,23%,11%,2%,22%
COc1ccc(Nc2nccc(N3CCC(NC(=O)c4cccc(C#N)c4)C3)n2)cc1 (stereo not drawn) [GSK1379730],0%,0%,0%,0%,0%,24%,0%,0%,0%,3%
CS(=O)(=O)Nc1ccc(-c2ccnc3[nH]ccc23)cc1 [GSK993273],13%,30%,41%,26%,27%,51%,0%,11%,3%,15%
O=C1NCCc2[nH]c(-c3ccncc3)cc21,45%,22%,3%,38%,40%,42%,14%,17%,0%,0%
c1ccc(Oc2ccc(Nc3ccnc4ccc(-c5ccccn5)cc34)cc2)cc1 [GW407034],17%,13%,57%,20%,11%,0%,0%,0%,7%,8%
COc1cccc(OC)c1C(=O)Nc1cccc(-c2nn3ccccc3c2-c2ccnc(Nc3cccc(F)c3)n2)c1 [GSK361065],0%,90%,0%,6%,10%,0%,10%,24%,0%,0%
Cc1ccc(CC(=O)N2CCc3cc(-c4cn(C)c5ncnc(N)c45)ccc32)cc1 [GSK2634758],13%,1%,0%,0%,0%,49%,0%,100%,0%,0%
C[C@@H](Oc1cc(-n2cnc3cc(-c4cnn(C)c4)ccc32)sc1C(N)=O)c1ccccc1Cl [GSK580432],64%,0%,12%,0%,13%,63%,0%,2%,0%,0%
Cn1ccc2ncnc(Oc3ccc(NC(=O)Nc4cccc(C(F)(F)F)c4)c(F)c3)c21,0%,18%,0%,14%,12%,0%,6%,0%,0%,0%

Structure (SMILES),%Inh (NIM1),%Inh (NLK),%Inh (OSR1),%Inh (PAK1),%Inh (PAK2),%Inh (PAK3),%Inh (PAK4),%Inh (PAK6),%Inh (PAK7),%Inh (PCTK1)
Cn1ccc2ncnc(Oc3ccc(NC(=O)Nc4cccc(C(F)(F)F)c4)c(Cl)c3)c21,0%,25%,0%,10%,17%,21%,15%,1%,1%,0%
COc1cc2nccc(Nc3ccc(Oc4ccccc4)cc3)c2cc1OC.Cl [GI261656],5%,0%,0%,0%,0%,0%,0%,0%,3%,0%
CN(c1cccc(CNc2nc(Nc3ccc4c(c3)CC(=O)N4)ncc2C(F)(F)F)c1)S(C)(=O)=O,0%,8%,0%,15%,42%,0%,11%,14%,13%,0%
Cl.c1ccc(Oc2ccc(Nc3ccnc4cc(-c5ccc(CN6CCNCC6)o5)ccc34)cc2)nc1 [GW567142],0%,15%,0%,7%,0%,0%,0%,0%,0%,1%
CC(C)c1nc(-c2cccc(NS(=O)(=O)c3ccccc3)c2)c(-c2ccnc(Nc3ccc4c(c3)CN(C)CC4)n2)s1 [GSK1649598],29%,98.1%,14%,39%,25%,88%,0%,10%,3%,100%
Nc1nccc(-c2ccc3c(N)n[nH]c3c2)n1 [GSK1034945],17%,33%,6%,18%,11%,7%,0%,0%,2%,0%
C[C@@H]1CCN(C(=O)N2CCCC2)C[C@@H]1N(C)c1ncnc2[nH]ccc12,18%,0%,11%,0%,0%,25%,0%,0%,3%,5%
CC(C)S(=O)(=O)N1CCN(Cc2ccc3c(c2)nc(NC(=O)c2ccsc2)n3C[C@H](O)c2ccccc2)CC1 [GW635815],20%,0%,10%,22%,27%,15%,44%,9%,35%,0%
C[C@@H]1CNc2c(sc3ccc4nc(-c5ccncc5)ccc4c23)C(=O)N1,0%,0%,9%,0%,5%,9%,24%,9%,0%,0%
O=C(Nc1cccc(Oc2ccc3nccn3n2)c1)Nc1cccc(C(F)(F)F)c1,14%,19%,0%,0%,0%,0%,0%,5%,0%,0%
Cc1ccc(C(=O)Nc2ccc(Oc3ccc4nc(NC(=O)C5CC5)cn4c3)c(F)c2)c(=O)n1-c1ccccc1,0%,7%,0%,0%,2%,12%,0%,8%,0%,0%
COC(=O)Nc1nc2cc(Oc3ccc(NC(=O)Nc4cc(C(F)(F)F)ccc4Cl)cc3)ccc2[nH]1.Cl [GW697465],26%,2%,10%,36%,29%,25%,0%,0%,2%,0%
CCn1c(-c2nonc2N)nc2cncc(Br)c21 [SB-738004],37%,22%,0%,0%,16%,1%,7%,15%,32%,0%
C[C@@H](Oc1cc(-n2cnc3ccc(-c4ccncc4)cc32)sc1C(N)=O)c1ccccc1Cl [GSK483724],13%,49%,11%,8%,29%,21%,44%,13%,10%,7%
NC(=O)Nc1sc(-c2ccc(F)cc2)cc1C(N)=O [GW789449],14%,0%,16%,0%,4%,24%,11%,12%,1%,0%
O=C(Nc1cccc(C(F)(F)F)c1)c1cccc(Oc2ccc3nccn3n2)c1,44%,0%,0%,0%,0%,20%,8%,1%,0%,21%
